Experimental findings from PubChem BioAssay (NCATS) are described below.

Assay [1] can be described thus: NCATS anti-infectives library activity on HEK293 viability as a counter-qHTS vs the C. elegans viability qHTS (AID 1745854).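 Note: HEK293 cells exposed to compounds for 24 hr before the viability read; % is set by controls: 0 for no effect and ±100 for the full control effect.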 An outline of the steps: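 Counter-screen for cytotoxicity: HEK293, 24 hr, 37C, compounds up to 41.7 uM final (a dilution series, 1:5). Readout CellTiter-Glo luminescence, 10 min RT. Digitonin control, 83.3 uM final.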
In assay [2] the target is Glutathione peroxidase 1 (Homo sapiens) (UniProt P07203). Briefly: Primary qHTS Assay for Inhibitors of Recombinant Selenoprotein Glutathione Peroxidase 1 (GPX1) (AID 1845191). Note: nearly all actives have a fitted effect of over 65% in size. An outline of the steps: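 GPX1 10 nM, GR 100 nM, GSH 1 mM, NADPH 0.5 mM, CHP 0.5 mM (final). 30-min cpd preincubation, RT. Ex340/Em450 read t=0, t=15 min.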
Assay [3] deals with Phospholipid hydroperoxide glutathione peroxidase GPX4 (Homo sapiens) (UniProt P36969). Briefly: Primary qHTS Assay for Inhibitors of Recombinant Selenoprotein Glutathione Peroxidase 4 (GPX4) (AID 1845192). Note: nearly all actives have a fitted effect of over 65% in size. An outline of the steps:
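qHTS, GR-coupled: GPX4 200 nM + cpd 30 min RT → GSH 1 mM, NADPH 0.5 mM, GR 100 nM → CHP 0.5 mM start; fluor 340/450 at t0 and t15 min; no-enzyme wells as control.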

Assay [4] deals with Luciferin 4-monooxygenase (Photinus pyralis) (UniProt P08659). The assay can be described thus: Primary firefly luciferase (FLuc) qHTS assay for identification of artifact compounds. (AID 1845220). Note: nearly all actives have a fitted effect of over 60% in size. In outline: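 qHTS, 15 min compound preincubation with substrate (10 uM luciferin, 10 uM ATP) at RT, then 10 nM FLuc; 5 min; luminescence; % inhibition vs no-enzyme/DMSO controls, 4-parameter Hill fit.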

The subject of assay [5] is Nanoluciferase (engineered Oplophorus gracilirostris luciferase). The assay can be described thus: Primary Nanoluciferase (NLuc) qHTS assay for identification of artifact compounds. (AID 1845222). Note: series mostly up to about 54 µM. In outline: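 Luminescence read-out of secreted NLuc in S16 cell conditioned medium (1:55); compounds tested with 15 min RT preincubation, then Nano-Glo substrate 1:100, 5 min. % inhibition vs no-enzyme and DMSO controls, 4-parameter Hill fit.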

Assay [6] is described as follows: Primary redox qHTS assay for identification of artifact compounds. (AID 1845223).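 Note: 0% = DMSO and 100% = reference compound.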 An outline of the steps:
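Redox-cycling detection via DTT (250 uM final) oxidation coupled to Amplex Red (25 uM)/HRP (250 mU/mL) in HBSS. 15 min preincubation plus 30 min after DTT, room temperature. Ex/Em 525/598 nm; 4-parameter Hill fit against DMSO and 10 uM DA3003.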

Assay [7] can be described thus: Primary fluorescence-based thiol-reactive (MSTI) qHTS assay for identification of artifact compounds. (AID 1845221). Note: nearly all actives have a fitted effect of over 65% in size. Note: potency is the fitted concentration of half-maximal effect. An outline of the steps:
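In PBS pH 7.4 with 2% DMSO, each compound met 4 uM MSTI for one hour at ambient temperature, shielded from light, before fluorescence detection.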

Assay [8] in a line: Viability counterscreen for antagonist of constitutive androstane receptor (CAR) against the NCATS DSHEA and TCM libraries (AID 1794837).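 Note: compound exposure lasted 24 h before viability reading; 0% is about no effect.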 In outline: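 Cells: HepG2 line carrying CYP2B6 reporter and hCAR, seeded and attached 5 h. Then pin-transferred test substances plus agonist CITCO at 48 uM final; 24 h incubation; fluorogenic viability reagent, 1 h.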
Assay [9] in a line: Viability counterscreen for agonist of constitutive androstane receptor (CAR) against the NCATS DSHEA and TCM libraries (AID 1794838).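 Note: HepG2 cells with CYP2B6 reporter and hCAR plus 0.75 µM PK11195 antagonist; 0% is about no effect.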 An outline of the steps:
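Cell health was measured as CellTiter-Fluor signal in HepG2-CYP2B6-hCAR cells treated for 24 h with substances alongside the hCAR antagonist PK11195 (0.75 uM final).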

In assay [10] the target is Nuclear receptor subfamily 1 group I member 3 (Homo sapiens) (UniProt Q14994). The assay can be described thus: Primary qHTS for agonist of constitutive androstane receptor (CAR) against the NCATS DSHEA and TCM libraries (AID 1794839).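 Note: HepG2 cells expressing human CAR with a CYP2B6 reporter plus PK11195 antagonist; luciferase reporter luminescence read with ONE-Glo; 0% is about no effect.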 An outline of the steps:
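qHTS, agonist mode: HepG2-CYP2B6-hCAR, 2,500 cells/well, 5 h attach; cpds + PK11195 0.75 µM final; 24 h, 37 °C, 5% CO2. Readouts: CellTiter-Fluor (405/540 nm), then ONE-Glo luminescence.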

A short description of assay [11]: HepG2 viability counterscreen (readout 2: ATP content) against the NCATS DSHEA and TCM libraries (AID 1794840). Note: 0% is about no effect. An outline of the steps: (§1)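 Same wells read twice: first fluorescence from cleaved GF-AFC substrate (25 uM final, 30 min, 37C) for live-cell protease, then CellTiter-Glo luminescence after 30 min at room temperature for ATP. HepG2 cells were exposed ~24 h to substances.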

Assay [12] in a line: HepG2 viability counterscreen (readout 1: protease activity) against the NCATS DSHEA and TCM libraries (AID 1794841).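 Note: cells exposed to compounds for about 24 h before the protease read; 0% is about no effect.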 In outline: as §1
For assay [13], the target named is Cytochrome P450 3A4 (Homo sapiens) (UniProt P08684). Briefly: qHTS for inhibitors of CYP3A4 against the NCATS DSHEA and TCM libraries (AID 1919971). Note: potency is the fitted concentration of half-maximal effect. In outline: (§2)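 Concentration-response screening with isoform-matched pro-luciferin substrates. The CYP reaction was initiated by NADPH regenerating solution and ran 30-45 min in darkness at room temperature.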
Assay [14] has as its target Cytochrome P450 2D6 (Homo sapiens) (UniProt P10635). Briefly: qHTS for inhibitors of CYP2D6 against the NCATS DSHEA and TCM libraries (AID 1919972). Note: % is set by controls: 0 for no effect and ±100 for the full control effect. An outline of the steps:
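CYP2D6 enzyme with pro-luciferin substrate in manufacturer buffer (typically 100 mM KPO4), preincubated 15 min RT with substances (most at 19.5 nM upward); NADPH regeneration system (1x) started 30–45 min RT reaction; P450-Glo luminescence read after 30 min; quinidine as intraplate control.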

In assay [15] the target is Cytochrome P450 2C9 (Homo sapiens) (UniProt P11712). Briefly: qHTS for inhibitors of CYP2C9 against the NCATS DSHEA and TCM libraries (AID 1919973). Note: potency is the fitted concentration of half-maximal effect. In outline:
as §2

The target in assay [16] is Cytochrome P450 2C19 (Homo sapiens) (UniProt P33261). The assay can be described thus: qHTS for inhibitors of CYP2C19 against the NCATS DSHEA and TCM libraries (AID 1919974).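 Note: luminescence from luciferin released by CYP2C19 oxidation of a pro-luciferin substrate.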 Note: potency is the fitted concentration of half-maximal effect. In outline: as §2
A short description of assay [17]: KB-3-1 P-gp reporter qHTS against the NCATS DSHEA and TCM libraries (AID 1919975). Note: 0% is about no effect. In outline:
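KB-3-1 parental line, 1536-well qHTS: cells seeded, ~4 h attachment, pintool compound addition, ~72 h at 37C, then CellTiter-Glo, 30 min RT, luminescence. Concentration-response format.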

In assay [18] the target is Cytochrome P450 1A2 (Homo sapiens) (UniProt P05177). Briefly: qHTS for inhibitors of CYPIA2 against the NCATS DSHEA and TCM libraries (AID 1919976). Note: potency is the fitted concentration of half-maximal effect. An outline of the steps: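 Enzyme and pro-luciferin substrate, or substrate alone as no-enzyme background, are pre-incubated with test samples for 15 min at room temperature. NADPH regeneration system (1x final) initiates a 30-45 min dark reaction; luciferase detection reagent follows before luminescence reading.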

Assay [19] is described as follows: qHTS Counterscreen for compound interference against the NCATS DSHEA and TCM libraries (AID 1919978).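 Note: compounds preincubated with 1 µM D-luciferin or buffer before detection reagent; % of control where 0% means no effect.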 Conditions: firefly luciferase detection reagent interference, luminescence. An outline of the steps: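 Compounds, titrated from 19.5 nM to 39.8 uM final, were pinned onto 1 uM D-luciferin or plain 100 mM potassium phosphate. After 15 min at room temperature, luciferin detection reagent was added for 30 min before the luminescence read.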

A short description of assay [20]: NCATS anti-infectives library activity on the primary C. elegans qHTS viability assay (AID 1745855; calls by dose curve; note: potency is the fitted concentration of half-maximal effect). Conditions: C. elegans worm area imaging, day 7. In outline:
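GFP read-out by 488 nm laser cytometry at day 0, 3 and 7, gated on object perimeter, area and peak intensity, scored viability of PE254-GFP-FLuc worms exposed to compound in S medium with bacterial capsules at 21 °C.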

The structures appear in SMILES notation. Unmarked numbers belong to inactive results. Inconclusive results are not listed. Calls of active or inactive are those of the source. Unless noted, calls come from the whole dose curve; as a rule, active = well fitted curve in the direction sought with a large enough effect; inconclusive = small, poorly fitted or top-dose-only effect, or another doubt; inactive = no such curve, though single readings can be large; an effect the other way counts as inactive or inconclusive.

Phospholipid hydroperoxide glutathione peroxidase GPX4 (Homo sapiens), sequence (P36969 whole entry, looked up): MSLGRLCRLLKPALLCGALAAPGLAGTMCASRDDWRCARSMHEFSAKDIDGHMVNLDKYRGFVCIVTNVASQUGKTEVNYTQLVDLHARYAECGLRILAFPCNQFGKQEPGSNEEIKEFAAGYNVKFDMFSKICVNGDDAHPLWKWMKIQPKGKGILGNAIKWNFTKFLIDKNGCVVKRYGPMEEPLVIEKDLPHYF
Glutathione peroxidase 1 (Homo sapiens), sequence (P07203 whole entry, looked up): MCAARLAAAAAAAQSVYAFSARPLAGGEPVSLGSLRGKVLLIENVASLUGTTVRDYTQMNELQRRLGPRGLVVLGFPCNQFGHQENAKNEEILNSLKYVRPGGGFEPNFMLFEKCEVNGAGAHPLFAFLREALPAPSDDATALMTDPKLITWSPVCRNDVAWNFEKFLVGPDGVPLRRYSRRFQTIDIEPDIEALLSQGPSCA
Cytochrome P450 2C19 (Homo sapiens), sequence (P33261 whole entry, looked up): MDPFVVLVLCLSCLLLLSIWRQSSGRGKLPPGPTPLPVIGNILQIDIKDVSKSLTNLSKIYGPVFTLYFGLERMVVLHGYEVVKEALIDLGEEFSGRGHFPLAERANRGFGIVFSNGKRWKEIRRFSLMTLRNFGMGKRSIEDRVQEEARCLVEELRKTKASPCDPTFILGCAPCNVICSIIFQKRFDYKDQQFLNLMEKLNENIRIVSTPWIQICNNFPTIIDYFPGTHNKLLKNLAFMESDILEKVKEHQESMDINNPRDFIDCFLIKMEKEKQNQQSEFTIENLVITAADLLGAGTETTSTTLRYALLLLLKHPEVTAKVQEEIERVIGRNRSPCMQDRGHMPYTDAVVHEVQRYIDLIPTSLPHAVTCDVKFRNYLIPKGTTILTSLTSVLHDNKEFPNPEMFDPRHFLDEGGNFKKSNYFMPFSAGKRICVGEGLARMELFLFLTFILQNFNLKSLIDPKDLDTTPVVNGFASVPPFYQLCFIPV
Cytochrome P450 2D6 (Homo sapiens), sequence (P10635 whole entry, looked up): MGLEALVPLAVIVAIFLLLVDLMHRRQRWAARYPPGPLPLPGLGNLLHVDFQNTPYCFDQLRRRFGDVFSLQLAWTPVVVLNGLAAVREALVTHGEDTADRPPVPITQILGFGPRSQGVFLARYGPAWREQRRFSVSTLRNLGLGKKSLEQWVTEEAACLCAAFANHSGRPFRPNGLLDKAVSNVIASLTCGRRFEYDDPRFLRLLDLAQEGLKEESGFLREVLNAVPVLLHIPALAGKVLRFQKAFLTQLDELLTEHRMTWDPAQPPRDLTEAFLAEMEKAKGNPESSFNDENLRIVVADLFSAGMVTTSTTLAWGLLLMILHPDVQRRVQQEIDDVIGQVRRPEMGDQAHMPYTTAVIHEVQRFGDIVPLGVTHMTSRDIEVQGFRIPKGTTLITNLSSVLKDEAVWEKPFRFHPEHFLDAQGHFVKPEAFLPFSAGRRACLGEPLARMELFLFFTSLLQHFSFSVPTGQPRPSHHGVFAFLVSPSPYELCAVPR
Cytochrome P450 2C9 (Homo sapiens), sequence (P11712 whole entry, looked up): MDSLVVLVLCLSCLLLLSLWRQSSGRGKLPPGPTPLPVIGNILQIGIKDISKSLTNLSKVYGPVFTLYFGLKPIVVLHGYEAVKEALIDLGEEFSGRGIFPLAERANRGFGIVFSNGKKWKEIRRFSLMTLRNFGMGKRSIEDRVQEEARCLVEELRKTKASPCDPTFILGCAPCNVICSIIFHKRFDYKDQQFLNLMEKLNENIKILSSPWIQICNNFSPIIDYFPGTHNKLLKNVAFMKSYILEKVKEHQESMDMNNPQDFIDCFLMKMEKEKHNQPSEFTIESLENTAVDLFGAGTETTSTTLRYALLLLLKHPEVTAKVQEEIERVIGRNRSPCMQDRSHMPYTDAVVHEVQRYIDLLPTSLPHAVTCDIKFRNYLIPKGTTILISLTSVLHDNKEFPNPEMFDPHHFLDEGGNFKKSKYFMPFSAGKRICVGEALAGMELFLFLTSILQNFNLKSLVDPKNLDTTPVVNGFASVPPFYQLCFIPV
Cytochrome P450 3A4 (Homo sapiens), sequence (P08684 whole entry, looked up, canonical isoform): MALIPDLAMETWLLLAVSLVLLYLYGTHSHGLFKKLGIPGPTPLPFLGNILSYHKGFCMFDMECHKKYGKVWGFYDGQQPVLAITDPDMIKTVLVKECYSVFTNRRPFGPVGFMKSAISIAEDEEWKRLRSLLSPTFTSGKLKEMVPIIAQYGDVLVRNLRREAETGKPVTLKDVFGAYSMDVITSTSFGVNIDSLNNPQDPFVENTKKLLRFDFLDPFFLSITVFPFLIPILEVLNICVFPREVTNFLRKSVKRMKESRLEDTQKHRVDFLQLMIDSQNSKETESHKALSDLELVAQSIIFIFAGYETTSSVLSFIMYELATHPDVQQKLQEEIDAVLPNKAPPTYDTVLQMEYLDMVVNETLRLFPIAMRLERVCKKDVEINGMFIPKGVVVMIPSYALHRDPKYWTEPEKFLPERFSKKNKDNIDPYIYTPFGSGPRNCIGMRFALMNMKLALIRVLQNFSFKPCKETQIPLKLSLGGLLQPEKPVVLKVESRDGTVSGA
Nuclear receptor subfamily 1 group I member 3 (Homo sapiens), sequence (Q14994 whole entry, looked up): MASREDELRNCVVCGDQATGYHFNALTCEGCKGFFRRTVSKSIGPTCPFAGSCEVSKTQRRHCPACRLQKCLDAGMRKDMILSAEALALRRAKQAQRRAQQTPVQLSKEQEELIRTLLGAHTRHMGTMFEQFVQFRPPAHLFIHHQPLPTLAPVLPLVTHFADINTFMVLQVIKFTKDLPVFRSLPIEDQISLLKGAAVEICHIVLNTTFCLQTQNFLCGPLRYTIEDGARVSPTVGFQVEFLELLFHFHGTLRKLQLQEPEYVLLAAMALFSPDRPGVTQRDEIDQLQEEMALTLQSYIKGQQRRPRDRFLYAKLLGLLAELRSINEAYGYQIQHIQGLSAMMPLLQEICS
Cytochrome P450 1A2 (Homo sapiens), sequence (P05177 whole entry, looked up): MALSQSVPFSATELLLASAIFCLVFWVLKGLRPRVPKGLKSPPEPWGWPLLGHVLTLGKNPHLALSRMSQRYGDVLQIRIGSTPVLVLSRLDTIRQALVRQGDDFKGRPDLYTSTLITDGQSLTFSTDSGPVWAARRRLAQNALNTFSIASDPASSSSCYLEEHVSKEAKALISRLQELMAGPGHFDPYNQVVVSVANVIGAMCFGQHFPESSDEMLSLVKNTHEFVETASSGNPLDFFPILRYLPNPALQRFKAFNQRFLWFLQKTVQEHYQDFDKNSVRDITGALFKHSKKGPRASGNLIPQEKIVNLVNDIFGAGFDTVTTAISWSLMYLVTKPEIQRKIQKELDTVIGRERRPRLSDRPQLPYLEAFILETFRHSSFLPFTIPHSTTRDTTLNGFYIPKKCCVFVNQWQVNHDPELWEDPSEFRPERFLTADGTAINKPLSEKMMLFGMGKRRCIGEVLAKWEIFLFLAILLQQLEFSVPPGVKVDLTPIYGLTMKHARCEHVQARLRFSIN

For the compound `OCC1=C[C@@H](O)[C@@H]2C=CO[C@@H](O[C@@H]3O[C@H](CO)[C@@H](O)[C@H](O)[C@H]3O)[C@H]12`, the call in [1] was inactive. Besides, the Potency result in [2], in assay [3], in assay [4], in [5] and in assay [6] was “inactive” in each case.
As for `CCCC(C(=O)O)c1c(C)nc2ccc(Cl)cc2c1-c1ccccc1` (stereo unspecified), the result in [1] was inactive. The Potency entry in assay [2], in [3], in assay [4], in assay [7], in [5] and in assay [6] was “inactive” in each case.
For the compound `OC[C@H]1O[C@@H](OCCc2ccccc2)[C@H](O)[C@@H](O)[C@@H]1O`, the Potency entry in [2], in assay [3], in [4] and in assay [5] was “inactive” in each case. Also, in [7], the Potency is 11.9 µM (active).
Regarding `COC(=O)C1=CO[C@@H](O[C@@H]2O[C@H](CO)[C@@H](O)[C@H](O)[C@H]2O)[C@@H]2C(CO)=CC[C@H]12`, the call in assay [1] was inactive. Also, the Potency entry in assay [2], in assay [3], in assay [4], in assay [7], in assay [5] and in [6] was “inactive” in each case.
Consider `CC(=O)O[C@@H]1C[C@@H](C)[C@](O)(CCC2=CC(=O)OC2)[C@@]2(C)CCCC(C)(C)C12` (stereo partly specified), for which the compound was called inactive in [8], in assay [9], in assay [10], in [11], in assay [12] and in assay [14]. Moreover, the call in assay [17] was inactive. Also, the Potency result in assay [2], in assay [3], in assay [4], in [7] and in assay [6] was “inactive” throughout. For the same compound, the Potency in assay [13] was 4.47 µM (active); in [15], 8.91 µM (active); in assay [16], 2.82 µM (active); in assay [18] it was 3.98 µM (active). The max response in assay [19] was -1.72%.
Regarding `O=C(OCC1=C[C@@H](O)[C@@H]2C=CO[C@@H](O[C@@H]3O[C@H](CO)[C@@H](O)[C@H](O)[C@H]3O)[C@H]12)c1ccc(O)cc1`, the compound was called inactive in assay [8], in [9], in assay [10], in assay [11], in assay [12] and in assay [14]. In assay [17], the result was inactive. Besides, the Potency result in assay [2], in [3], in assay [4], in assay [5], in assay [6] and in [13] was “inactive” in each case. Also, the Potency result in assay [15], in assay [16] and in assay [18] was “inactive” in each case. For the same compound, the Potency in assay [7] was 10.3 µM (active). The max response in assay [19] was -1.45%.
With `CC1(C)OC(=O)CC(O)C2(C)C1CC(=O)C1(C)C2C(O)CC2(C)C(c3ccoc3)OC(=O)C3OC321` (stereo unspecified), the Potency result in assay [2], in [3], in assay [4] and in [7] was “inactive” each time.
In the case of `C=C1C[C@]23C[C@@]1(O)CC[C@H]2[C@@]12C=C[C@H](O)[C@@](C)(C(=O)O1)[C@H]2[C@@H]3C(=O)O`, the Potency entry in [2], in [3], in assay [4] and in [7] was “inactive” throughout.
With `CC(=O)OC12CC(C)C(OC(=O)c3ccccc3)C1/C=C(/C)C(OC(=O)c1ccccc1)CC(=O)C(C)(C)/C=C/C(C)C2=O` (stereo unspecified), the Potency entry in [2], in [3], in assay [4] and in assay [7] was “inactive” throughout.
With `Cc1noc2c1-c1ccccc1C(c1ccc(Cl)cc1)=N[C@H]2CC(N)=O`, in assay [1], the compound was classed as inactive. Further, the Potency in assay [20] was 5.15 µM (active). The Potency result in assay [2], in [3], in [4], in assay [7], in [5] and in assay [6] was “inactive” throughout.
On to `O=C1OC(c2ccc(O)cc2)C(O)=C1Cc1ccccc1` (stereo unspecified), for which the Potency result in [2], in assay [3] and in [4] was “inactive” each time.
Turning to `CC1(C)C[C@H]2C=C(C=O)[C@]3(C(=O)O)C[C@]3(C)[C@H]2C1`, the Potency entry in [2], in [3], in assay [4] and in assay [5] was “inactive” each time. For the same compound, the Potency in [7] is 11.9 µM (active).
With `NCCCCN(Cc1nc2ccccc2[nH]1)[C@H]1CCCc2cccnc21`, the call in assay [1] was inactive. Moreover, the Potency entry in assay [2], in assay [3], in assay [4], in assay [7], in assay [5] and in assay [6] was “inactive” in each case.
For `Cc1cc(OCCN2CCOCC2)nn1-c1ccc2ccccc2c1`, the compound was classed as inactive in assay [1]. Besides, the Potency entry in assay [2], in assay [3], in [4], in assay [7] and in [5] was “inactive” in each case.
